In all, about 8,300 sequences were measured (“log2 fold change of degron read counts, EGFP-low vs EGFP+ sorted cells (limma voom), compound-induced degradation”: median about -1.1, highest 2% from about 3.2 on). For the sample, the highest values were picked, then their nearest neighbours and some sequences at random.
T1: CRBN, Q96SW2
T1 chain: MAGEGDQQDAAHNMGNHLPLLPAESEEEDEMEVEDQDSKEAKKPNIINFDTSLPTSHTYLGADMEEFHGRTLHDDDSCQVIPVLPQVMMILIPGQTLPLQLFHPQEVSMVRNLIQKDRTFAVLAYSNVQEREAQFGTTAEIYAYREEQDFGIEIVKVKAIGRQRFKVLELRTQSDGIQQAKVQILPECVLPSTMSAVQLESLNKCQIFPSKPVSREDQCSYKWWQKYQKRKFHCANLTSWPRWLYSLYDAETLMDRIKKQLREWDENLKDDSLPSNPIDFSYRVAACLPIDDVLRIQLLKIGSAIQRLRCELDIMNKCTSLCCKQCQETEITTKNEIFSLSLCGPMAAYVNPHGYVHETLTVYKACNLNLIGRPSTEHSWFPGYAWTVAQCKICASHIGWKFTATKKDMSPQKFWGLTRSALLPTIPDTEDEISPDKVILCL

B1: 46F_47R_49S_50V_52G_53H_54L_55F_67L_, Q9UKT9 (peptide)
chain: FRCSVCGHLFTQKGNLLRHIKL
B2: 46L_47Y_49N_50Q_52G_53F_54Q_55C_67L_, Q9UKT9 (peptide)
chain: LYCNQCGFQCTQKGNLLRHIKL
B3: 46L_47W_49P_50I_52G_53F_54S_55C_67L_, Q9UKT9 (peptide)
chain: LWCPICGFSCTQKGNLLRHIKL
B4: 46L_47T_49P_50I_52G_53F_54S_55C_67L_, Q9UKT9 (peptide)
chain: LTCPICGFSCTQKGNLLRHIKL
B5: 46L_47Q_49P_50I_52G_53F_54G_55C_67L_, Q9UKT9 (peptide)
chain: LQCPICGFGCTQKGNLLRHIKL
B6: 46L_47Y_49P_50I_52G_53F_54S_55C_67L_, Q9UKT9 (peptide)
chain: LYCPICGFSCTQKGNLLRHIKL
B7: 46L_47Q_49P_50I_52G_53F_54W_55C_67L_, Q9UKT9 (peptide)
chain: LQCPICGFWCTQKGNLLRHIKL
B8: 46L_47T_49P_50I_52G_53F_54E_55C_67L_, Q9UKT9 (peptide)
chain: LTCPICGFECTQKGNLLRHIKL
B9: 46L_47Y_49P_50I_52G_53F_54E_55C_67L_, Q9UKT9 (peptide)
chain: LYCPICGFECTQKGNLLRHIKL
B10: 46L_47Q_49P_50I_52G_53F_54S_55C_67L_, Q9UKT9 (peptide)
chain: LQCPICGFSCTQKGNLLRHIKL
B11: 46L_47W_49P_50I_52G_53F_54E_55C_67L_, Q9UKT9 (peptide)
chain: LWCPICGFECTQKGNLLRHIKL
B12: 46F_47D_49E_50V_52G_53A_54Y_55F_67L_, Q9UKT9 (peptide)
chain: FDCEVCGAYFTQKGNLLRHIKL
B13: 46L_47V_49N_50Q_52G_53F_54T_55C_67L_, Q9UKT9 (peptide)
chain: LVCNQCGFTCTQKGNLLRHIKL
B14: 46F_47L_49N_50Q_52G_53H_54S_55F_67L_, Q9UKT9 (peptide)
chain: FLCNQCGHSFTQKGNLLRHIKL
B15: 46F_47A_49E_50I_52G_53R_54I_55F_67L_, Q9UKT9 (peptide)
chain: FACEICGRIFTQKGNLLRHIKL
B16: 46F_47V_49D_50I_52G_53A_54N_55F_67L_, Q9UKT9 (peptide)
chain: FVCDICGANFTQKGNLLRHIKL
B17: 46F_47K_49P_50I_52G_53R_54Q_55F_67L_, Q9UKT9 (peptide)
chain: FKCPICGRQFTQKGNLLRHIKL
B18: 46L_47V_49P_50I_52G_53F_54S_55C_67L_, Q9UKT9 (peptide)
chain: LVCPICGFSCTQKGNLLRHIKL
B19: 46L_47R_49P_50I_52G_53F_54S_55C_67L_, Q9UKT9 (peptide)
chain: LRCPICGFSCTQKGNLLRHIKL
B20: 46L_47N_49P_50I_52G_53F_54S_55C_67L_, Q9UKT9 (peptide)
chain: LNCPICGFSCTQKGNLLRHIKL
B21: 46L_47C_49P_50I_52G_53F_54S_55C_67L_, Q9UKT9 (peptide)
chain: LCCPICGFSCTQKGNLLRHIKL
B22: 46L_47F_49P_50I_52G_53F_54S_55C_67L_, Q9UKT9 (peptide)
chain: LFCPICGFSCTQKGNLLRHIKL
B23: 46L_47F_49P_50I_52G_53F_54E_55C_67L_, Q9UKT9 (peptide)
chain: LFCPICGFECTQKGNLLRHIKL
B24: 46F_47Q_49E_50I_52G_53R_54N_55F_67L_, Q9UKT9 (peptide)
chain: FQCEICGRNFTQKGNLLRHIKL
B25: 46F_47A_49P_50Q_52G_53A_54H_55F_67L_, Q9UKT9 (peptide)
chain: FACPQCGAHFTQKGNLLRHIKL
B26: 46F_47R_49P_50Q_52G_53A_54Y_55F_67L_, Q9UKT9 (peptide)
chain: FRCPQCGAYFTQKGNLLRHIKL
B27: 46F_47Y_49N_50I_52G_53A_54P_55F_67L_, Q9UKT9 (peptide)
chain: FYCNICGAPFTQKGNLLRHIKL
B28: 46F_47I_49N_50I_52G_53A_54P_55F_67L_, Q9UKT9 (peptide)
chain: FICNICGAPFTQKGNLLRHIKL
B29: 46F_47E_49N_50I_52G_53A_54P_55F_67L_, Q9UKT9 (peptide)
chain: FECNICGAPFTQKGNLLRHIKL
B30: 46F_47V_49N_50Q_52G_53A_54P_55F_67L_, Q9UKT9 (peptide)
chain: FVCNQCGAPFTQKGNLLRHIKL
B31: 46F_47N_49N_50I_52G_53A_54P_55F_67L_, Q9UKT9 (peptide)
chain: FNCNICGAPFTQKGNLLRHIKL
B32: 46F_47T_49N_50I_52G_53A_54P_55F_67L_, Q9UKT9 (peptide)
chain: FTCNICGAPFTQKGNLLRHIKL
B33: 46F_47L_49N_50I_52G_53A_54P_55F_67L_, Q9UKT9 (peptide)
chain: FLCNICGAPFTQKGNLLRHIKL
B34: 46F_47V_49N_50I_52G_53A_54P_55F_67L_, Q9UKT9 (peptide)
chain: FVCNICGAPFTQKGNLLRHIKL
B35: 46F_47R_49N_50I_52G_53A_54P_55F_67L_, Q9UKT9 (peptide)
chain: FRCNICGAPFTQKGNLLRHIKL

Target: T1, CRBN, Q96SW2
Assay: log2 fold change of degron read counts, EGFP-low vs EGFP+ sorted cells (limma voom), compound-induced degradation; higher = more compound-induced degradation of the degron-EGFP fusion; degrons are variants of IKZF1/3 zinc finger 2; compound dose not given here
Settings: Jurkat, 18 h
Protocol: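 Pooled library of 8380 IKZF3 ZF2 degron mutants (positions 146-167 varied within the IKZF3 130-189 degron; only the varied core is printed, flanks not printed) fused to EGFP with IRES-mCherry, lentivirally expressed in Jurkat cells. mCherry+ cells were treated with one IMiD compound for 18 h (dose not stated) and FACS-sorted into EGFP-low and EGFP+ populations. Degron sequences were counted by NGS, and log2FC (EGFP-low vs EGFP+) was estimated by limma voom over 3 biological replicates.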

[1] = compound: compound 19 (5-tert-butyl-thalidomide)
[2] = compound: compound 22 (5-morpholino-thalidomide)
[3] = compound: compound 33 (diphenyl IMiD analogue)
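Also: pooled lentiviral library of zinc finger degron-EGFP fusions in mCherry-positive Jurkat cells, FACS-sorted after compound exposure, with degron abundance counted by next-generation sequencing.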

Sequence	log2 fold change of degron read counts [1]	log2 fold change of degron read counts [2]	log2 fold change of degron read counts [3]	log2 fold change of degron read counts (compound: thalidomide)
B1	-2.53	-3.16	-2.34	-2.39
B2	-1.36	-0.758	-1.33	-2.14
B3	3.31	3.57	2.84	2.33
B4	2.51	3.37	2.87	3.49
B5	2.46	2.07	1.63	3.23
B6	3.73	3.72	3.09	2.7
B7	0.033	0.594	1.15	2.58
B8	0.6	1.64	1.55	2.4
B9	2.78	2.56	2.08	0.736
B10	2.67	2.76	2.41	3.53
B11	2.12	2.64	2.17	0.382
B12	-0.638	-1.5	-0.115	-0.462
B13	-2.33	-3.26	-0.847	-1.21
B14	-2.63	-2.99	-3.12	-2.74
B15	0.366	-1.59	-1.49	-1.01
B16	-0.564	1.47	0.815	1.12
B17	-2.24	-2.58	-2.12	-0.821
B18	2.25	3.63	2.38	3.59

Sequence	log2 fold change of degron read counts [1]	log2 fold change of degron read counts [2]	log2 fold change of degron read counts [3]	log2 fold change of degron read counts (compound: thalidomide)
B19	2.24	1.9	2.44	2.71
B20	2.9	2.01	1.38	2
B21	2.83	3.15	3	3.11
B22	3.55	3.56	2.79	2.78
B23	2.8	2.89	1.47	0.989
B24	-2.38	-2.7	-0.772	0.915
B25	0.167	-2	-1.13	-1.72
B26	-1.85	-1.73	-0.273	-0.427
B27	3.87	3.54	2.43	1.04
B28	1.31	3.43	2.32	2.76
B29	0.92	-1.22	0.793	1.96
B30	-1.48	0.603	-0.000403	0.468
B31	3.04	1.9	0.574	0.97
B32	2.03	3.03	2.21	2.73
B33	1.46	1.8	2.1	2.49
B34	1.87	3.32	2.44	3.33
B35	2.88	3.49	3.05	3.38
